From ChEMBL document CHEMBL3988442, “University of Dundee, Small-Polar-MMV Screening Library” (2021)
For some of these results: Measured potencies and affinities stand elsewhere.

Legend:
Parameters in all cases: scale not given: direction of the effect not stated beside the values
[1] = molecular target: Protein translocase subunit SecA (Escherichia coli (strain K12)) (UniProt P10408); test: Assay to Identify E. coli SecA ATPase Inhibitors; assay type: functional; conditions: 30 µM
[2] = molecular target: T1, Ubiquitin-activating enzyme e1, putative (Leishmania donovani (strain BPK282A1)) (UniProt E9BSI1); test: Leishmania donovani Ubiquitin Activating Enzyme (LdE1); assay type: functional; conditions: 30 µM
T1 sequence (whole entry): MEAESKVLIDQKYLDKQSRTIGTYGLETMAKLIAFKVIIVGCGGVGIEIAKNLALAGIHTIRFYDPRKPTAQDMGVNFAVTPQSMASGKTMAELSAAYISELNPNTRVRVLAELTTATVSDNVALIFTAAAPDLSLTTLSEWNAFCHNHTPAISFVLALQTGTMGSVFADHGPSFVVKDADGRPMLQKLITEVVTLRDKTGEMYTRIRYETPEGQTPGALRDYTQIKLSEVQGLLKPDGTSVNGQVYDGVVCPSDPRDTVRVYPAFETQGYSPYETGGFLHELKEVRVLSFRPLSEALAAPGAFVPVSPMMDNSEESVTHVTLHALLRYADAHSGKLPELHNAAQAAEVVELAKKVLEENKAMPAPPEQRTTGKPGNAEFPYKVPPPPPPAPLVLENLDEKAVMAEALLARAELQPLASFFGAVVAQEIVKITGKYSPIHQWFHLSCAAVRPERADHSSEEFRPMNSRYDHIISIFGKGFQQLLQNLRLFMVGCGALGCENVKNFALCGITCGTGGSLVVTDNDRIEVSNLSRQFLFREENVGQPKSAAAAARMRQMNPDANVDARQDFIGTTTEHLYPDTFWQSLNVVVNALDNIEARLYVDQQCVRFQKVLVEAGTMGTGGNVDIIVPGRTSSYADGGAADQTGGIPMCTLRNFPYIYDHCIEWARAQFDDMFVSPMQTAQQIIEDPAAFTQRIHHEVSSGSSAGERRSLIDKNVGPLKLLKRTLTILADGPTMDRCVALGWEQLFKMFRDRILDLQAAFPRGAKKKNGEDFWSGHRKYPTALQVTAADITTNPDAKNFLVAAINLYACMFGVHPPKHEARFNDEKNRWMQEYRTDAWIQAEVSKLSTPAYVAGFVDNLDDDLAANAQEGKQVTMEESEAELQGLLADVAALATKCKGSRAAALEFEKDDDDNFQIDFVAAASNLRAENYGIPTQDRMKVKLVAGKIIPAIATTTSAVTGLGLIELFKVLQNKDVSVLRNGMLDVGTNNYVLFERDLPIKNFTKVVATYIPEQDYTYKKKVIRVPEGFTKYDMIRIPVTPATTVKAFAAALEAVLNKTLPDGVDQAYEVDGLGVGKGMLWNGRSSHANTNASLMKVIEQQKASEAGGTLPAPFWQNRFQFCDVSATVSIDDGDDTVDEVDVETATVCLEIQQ

[3] = molecular target: AMP-activated protein kinase, AMPK (Homo sapiens) (UniProt P54646+O43741+P54619+Q9UGJ0+Q9Y478+Q13131+Q9UGI9); test: AMP-dependent Kinase enzyme assay. An in vitro enzyme assay that detects ADP turnover that is directly proportional to AMPK activity. This uses naive AMPK that is activated during the assay with MK-8722; assay type: functional; conditions: 30 µM
[4] = molecular target: Sialic acid-binding Ig-like lectin 9 (Homo sapiens) (UniProt Q9Y336); test: Hs-Siglec9 ALPHAscreen SOP 20170721; conditions: 10 µM
[5] = system: Trypanosoma cruzi; test: Trypanosoma cruzi phosphomannomutase and mannose-1-phosphate guanylyltransferase assay; assay type: functional; conditions: 10 µM
[6] = molecular target: T2, Arginase-2, mitochondrial (Homo sapiens) (UniProt P78540); test: in vitro enzyme assay to detect the production of urea directly proportional to the activity of Arginase II; assay type: functional; conditions: 33.3 µM; also: in the data most compounds retested in dose-response had high values
T2 sequence (whole entry): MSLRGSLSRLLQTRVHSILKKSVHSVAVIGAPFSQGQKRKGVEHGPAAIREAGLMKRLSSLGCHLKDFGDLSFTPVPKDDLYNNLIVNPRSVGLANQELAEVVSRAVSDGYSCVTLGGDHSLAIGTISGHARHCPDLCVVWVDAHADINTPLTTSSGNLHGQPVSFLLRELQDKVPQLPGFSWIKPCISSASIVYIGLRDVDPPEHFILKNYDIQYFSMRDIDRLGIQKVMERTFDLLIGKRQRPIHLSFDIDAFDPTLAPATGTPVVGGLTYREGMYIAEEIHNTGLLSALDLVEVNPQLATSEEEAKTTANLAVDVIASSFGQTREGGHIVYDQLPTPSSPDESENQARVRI

[7] = molecular target: T3, Proteasome subunit beta (Trypanosoma cruzi) (UniProt O96673); test: Trypanosoma cruzi proteasome chymotrypsin-like activity (TcProtChymo) assay.; also: in the data most compounds retested in dose-response had high values; assay type: functional; conditions: 9.37 µM
T3 sequence (whole entry): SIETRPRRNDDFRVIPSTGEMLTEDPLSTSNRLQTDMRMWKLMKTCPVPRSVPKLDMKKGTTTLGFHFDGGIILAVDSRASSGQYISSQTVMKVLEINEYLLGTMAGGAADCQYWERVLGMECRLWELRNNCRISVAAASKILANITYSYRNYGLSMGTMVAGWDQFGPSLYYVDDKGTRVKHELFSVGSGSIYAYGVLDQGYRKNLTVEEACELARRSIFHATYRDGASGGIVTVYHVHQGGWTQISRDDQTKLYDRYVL

[8] = species: Homo sapiens; test: To identify inhibition of the IFN signalling (Jak-Stat) pathway via expression of an eGFP reporter gene under the control of an IFN-stimulated response element (ISRE) containing MxA promoter.; assay type: functional; conditions: 30 µM
[9] = molecular target: T4, Tyrosyl-tRNA synthetase, putative (Trypanosoma cruzi (strain CL Brener)) (UniProt Q4DSP6); test: Trypanosoma cruzi tyrosyl tRNA synthetase (TcYRS) _High Tyrosine SOP; assay type: functional; conditions: 30 µM; also: in the data most compounds retested in dose-response had high values
T4 sequence (whole entry): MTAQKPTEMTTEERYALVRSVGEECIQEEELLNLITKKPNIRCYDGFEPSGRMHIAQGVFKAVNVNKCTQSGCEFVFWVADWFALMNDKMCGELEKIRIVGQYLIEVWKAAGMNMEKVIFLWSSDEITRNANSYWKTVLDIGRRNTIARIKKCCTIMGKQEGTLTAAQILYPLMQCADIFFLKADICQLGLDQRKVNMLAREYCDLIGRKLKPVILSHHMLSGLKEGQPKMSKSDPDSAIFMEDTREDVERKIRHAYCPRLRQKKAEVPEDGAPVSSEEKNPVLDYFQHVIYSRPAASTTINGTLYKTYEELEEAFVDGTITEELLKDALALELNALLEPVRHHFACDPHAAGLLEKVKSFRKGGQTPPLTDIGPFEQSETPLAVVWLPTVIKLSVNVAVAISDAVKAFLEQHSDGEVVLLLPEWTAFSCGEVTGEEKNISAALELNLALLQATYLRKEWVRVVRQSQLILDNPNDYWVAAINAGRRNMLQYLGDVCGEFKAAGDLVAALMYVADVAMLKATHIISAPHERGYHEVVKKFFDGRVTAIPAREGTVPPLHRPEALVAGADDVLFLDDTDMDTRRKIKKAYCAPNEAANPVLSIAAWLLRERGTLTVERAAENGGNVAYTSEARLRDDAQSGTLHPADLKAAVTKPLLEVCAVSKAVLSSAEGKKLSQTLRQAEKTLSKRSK

[10] = molecular target: T4, Tyrosyl-tRNA synthetase, putative (Trypanosoma cruzi (strain CL Brener)); test: Trypanosoma cruzi tyrosyl tRNA synthetase (TcYRS) SOP; assay type: functional; conditions: 30 µM
[11] = molecular target: Chromo domain-containing protein 1 (Saccharomyces cerevisiae (strain ATCC 204508 / S288c) (Baker's yeast)) (UniProt P32657); test: ScCHD-1 Enzyme Inhibition Assay; assay type: functional; conditions: 30 µM; also: in the data most compounds retested in dose-response had high values
Chain of Chromo domain-containing protein 1 (Saccharomyces cerevisiae (strain ATCC 204508 / S288c) (Baker's yeast)) (P32657 whole entry, the tested form may be a part): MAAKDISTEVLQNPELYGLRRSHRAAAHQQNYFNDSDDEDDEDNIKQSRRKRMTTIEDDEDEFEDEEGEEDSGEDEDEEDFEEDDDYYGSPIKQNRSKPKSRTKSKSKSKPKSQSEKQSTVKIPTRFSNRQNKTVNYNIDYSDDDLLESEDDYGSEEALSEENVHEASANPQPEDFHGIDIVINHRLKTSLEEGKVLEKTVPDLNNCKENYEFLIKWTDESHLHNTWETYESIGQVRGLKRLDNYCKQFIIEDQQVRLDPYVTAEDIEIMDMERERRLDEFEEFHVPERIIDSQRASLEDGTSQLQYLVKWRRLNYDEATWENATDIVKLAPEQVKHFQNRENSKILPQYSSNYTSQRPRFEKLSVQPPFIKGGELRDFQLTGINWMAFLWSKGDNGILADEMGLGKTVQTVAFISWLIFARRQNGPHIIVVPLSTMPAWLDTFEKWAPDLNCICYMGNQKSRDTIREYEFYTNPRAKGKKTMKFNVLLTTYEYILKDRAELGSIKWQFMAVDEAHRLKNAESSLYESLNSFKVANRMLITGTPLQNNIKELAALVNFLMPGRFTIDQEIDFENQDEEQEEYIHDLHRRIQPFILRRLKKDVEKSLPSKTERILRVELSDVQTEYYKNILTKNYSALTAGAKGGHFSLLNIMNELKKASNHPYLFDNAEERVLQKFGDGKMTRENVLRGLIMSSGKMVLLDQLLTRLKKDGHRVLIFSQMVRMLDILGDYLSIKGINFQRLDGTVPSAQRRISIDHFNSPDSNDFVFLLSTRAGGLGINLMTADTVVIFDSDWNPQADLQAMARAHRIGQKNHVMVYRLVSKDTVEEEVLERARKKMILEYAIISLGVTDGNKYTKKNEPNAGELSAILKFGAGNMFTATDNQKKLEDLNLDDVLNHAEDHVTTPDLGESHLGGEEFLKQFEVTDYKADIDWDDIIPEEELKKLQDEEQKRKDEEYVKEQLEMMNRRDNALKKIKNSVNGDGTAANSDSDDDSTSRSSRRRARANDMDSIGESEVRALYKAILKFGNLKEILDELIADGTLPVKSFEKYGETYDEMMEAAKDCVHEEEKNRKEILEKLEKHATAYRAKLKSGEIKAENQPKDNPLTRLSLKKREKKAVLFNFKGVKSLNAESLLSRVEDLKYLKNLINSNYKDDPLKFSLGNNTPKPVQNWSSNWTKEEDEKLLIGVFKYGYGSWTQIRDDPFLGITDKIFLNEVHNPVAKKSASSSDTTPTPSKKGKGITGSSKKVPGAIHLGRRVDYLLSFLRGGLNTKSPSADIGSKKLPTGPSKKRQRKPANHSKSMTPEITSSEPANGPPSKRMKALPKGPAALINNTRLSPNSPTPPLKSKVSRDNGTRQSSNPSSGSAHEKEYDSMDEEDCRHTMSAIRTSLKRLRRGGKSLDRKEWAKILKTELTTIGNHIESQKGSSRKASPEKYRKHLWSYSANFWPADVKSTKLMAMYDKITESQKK

Chain of Protein translocase subunit SecA (Escherichia coli (strain K12)) (P10408 whole entry): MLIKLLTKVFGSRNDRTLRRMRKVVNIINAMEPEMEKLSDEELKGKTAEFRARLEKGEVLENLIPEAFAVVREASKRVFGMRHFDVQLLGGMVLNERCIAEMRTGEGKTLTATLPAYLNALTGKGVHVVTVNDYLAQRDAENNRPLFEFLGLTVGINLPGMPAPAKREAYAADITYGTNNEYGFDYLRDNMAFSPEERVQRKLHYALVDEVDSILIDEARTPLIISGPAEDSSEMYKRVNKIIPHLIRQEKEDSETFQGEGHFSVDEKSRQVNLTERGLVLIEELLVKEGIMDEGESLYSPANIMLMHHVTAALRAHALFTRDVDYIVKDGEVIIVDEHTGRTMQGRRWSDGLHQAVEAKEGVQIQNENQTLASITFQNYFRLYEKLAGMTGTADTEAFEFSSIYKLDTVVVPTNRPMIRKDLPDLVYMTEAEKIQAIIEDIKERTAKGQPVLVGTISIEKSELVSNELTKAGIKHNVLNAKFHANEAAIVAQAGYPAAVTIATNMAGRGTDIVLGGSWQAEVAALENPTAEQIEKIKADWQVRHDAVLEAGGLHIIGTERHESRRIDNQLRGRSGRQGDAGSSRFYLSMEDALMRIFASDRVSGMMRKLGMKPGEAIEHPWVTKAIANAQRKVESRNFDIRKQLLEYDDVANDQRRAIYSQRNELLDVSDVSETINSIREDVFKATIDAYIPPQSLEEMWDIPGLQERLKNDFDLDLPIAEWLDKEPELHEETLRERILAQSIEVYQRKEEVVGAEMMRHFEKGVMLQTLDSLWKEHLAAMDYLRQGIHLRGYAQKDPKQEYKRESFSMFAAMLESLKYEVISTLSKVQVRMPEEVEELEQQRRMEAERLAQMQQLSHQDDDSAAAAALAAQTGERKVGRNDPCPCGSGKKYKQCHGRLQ
Chain of Sialic acid-binding Ig-like lectin 9 (Homo sapiens) (Q9Y336 whole entry): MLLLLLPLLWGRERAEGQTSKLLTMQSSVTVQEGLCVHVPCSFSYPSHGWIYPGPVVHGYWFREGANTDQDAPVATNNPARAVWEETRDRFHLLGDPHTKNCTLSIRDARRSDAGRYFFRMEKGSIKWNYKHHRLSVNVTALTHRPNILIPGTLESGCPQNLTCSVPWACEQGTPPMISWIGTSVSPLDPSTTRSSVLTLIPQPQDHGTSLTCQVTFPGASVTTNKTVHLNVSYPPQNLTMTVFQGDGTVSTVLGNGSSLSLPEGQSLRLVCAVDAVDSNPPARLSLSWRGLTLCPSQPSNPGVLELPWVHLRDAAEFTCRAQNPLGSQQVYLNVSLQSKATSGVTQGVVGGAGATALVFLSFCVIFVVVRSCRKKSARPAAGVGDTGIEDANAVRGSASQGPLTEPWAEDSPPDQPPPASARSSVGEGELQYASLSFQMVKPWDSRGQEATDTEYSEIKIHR

Row | Structure (SMILES) | Percent Effect [1] [%] | Percent Effect [2] [%] | Percent Effect [3] [%] | Percent Effect [4] [%] | Percent Effect [5] [%] | Percent Effect [6] [%] | Percent Effect [7] [%] | Percent Effect [8] [%] | Percent Effect [9] [%] | Percent Effect [10] [%] | Percent Effect [11] [%]
1 | Cc1noc([C@H]2C[C@@H]3CCN(C(=O)C4CCOCC4)C[C@H]3O2)n1 | -3.88 | 0 | 7.28 | 1.95 | -3.81 | 8.6 | 17 | -2.45 | 1.08 | 5.13 | 3.17
2 | COCC(=O)N1CCC(c2noc3nc(C)cc(C(F)(F)F)c23)CC1 | -6.46 | 4.05 | 9.11 | -5.57 | -2.37 | -7.66 | 13.9 | 21.4 | -2.15 | -1.3 | -1.78
3 | CN1CCN(C(=O)Cc2cccc(F)c2)Cc2cccnc21 | -3.84 | 2.6 | -0.44 | 1.15 | 8.55 | -9.65 | -0.499 | 6.92 | 2.15 | 3.7 | -6.06
4 | COc1c(CNC2CCN(c3ncccn3)CC2)c(C(C)C)nn1C | -4.79 | 10.5 | 4.83 | -4.46 | -6.26 | 7.55 | 2.79 | -4.77 | 6.4 | 16.1 | -4.31
5 | O=C(NCCN1CCCCC1)c1nc(-c2ccc3cc[nH]c3c2)no1 | -1.02 | 25.3 | -7.25 | 3.61 | 4.71 | -4.75 | 20.5 | -13.4 | 4.23 | 12.8 | -6.27
6 | O=C1N(c2ccccc2)Cc2nc(=O)[nH]n21 | -6.16 | 9.33 | -6.52 | 1.33 | 1.38 | -3.35 | 12.2 | 8.42 | 4.23 | 10.3 | -10.1
7 | CN(C)C(=O)COC[C@]12COC[C@H]1CN(CC1CCC1)C2 | 1.38 | 2.7 | -10.5 | 19.2 | 4.79 | 6.7 | 7.12 | 8.3 | 2.15 | 3.7 | -9.34
8 | CC(C)CN1CCN(C(=O)Nc2cc(C(F)(F)F)c[nH]c2=O)CC1 | -3.29 | 2.6 | 6.98 | 4.09 | -2.06 | 2.13 | 3.55 | 20.1 | 5.83 | 12.2 | -7.11
9 | O=C(NCc1ccccc1F)N1CCC(C2OCCO2)CC1 | -3.95 | 7.89 | -0.484 | -1.41 | -5.94 | -5.92 | 7.19 | -6.9 | 4.25 | 7.79 | -3.04
10 | Cc1ccc(C)c(NC(=O)Nc2c[nH]c(=O)[nH]c2=O)c1 | 3.77 | 13 | -1.87 | -3.33 | -4.44 | 11 | 4.7 | 7.57 | 2.12 | 3.85 | -8.57
11 | Cc1nonc1CN(C)CC1(O)CCCN(CCC2CCCCC2)C1=O (stereo unspecified) | 2.32 | 8 | -14.2 | -0.787 | 1.66 | 12.5 | 16.4 | 35.9 | 10.4 | 18.5 | -1.61
